Records with an inconclusive call do not appear. Calls of active or inactive are those of the source. Calls follow the shape of the dose curve; as a rule, active = well fitted cell-killing curve with a large enough effect in the repeat runs; inconclusive = weak or mixed curves, or effect the other way; inactive = no such curve, though single readings can be large or run the other way.
Assay: qHTS assay to identify small molecule agonists of the RXR signaling pathway - cell viability counter screen (AID 1159529); also: nearly all actives have a fitted effect of over 50% in size
Conditions: RXR-alpha-bla HEK293T viability, CellTiter-Glo, 16 h; series mostly up to 76.8 µM; activity change, negative = cytotoxicity: at the top concentration
From the text: National Center for Advancing Translational Sciences [NCATS]
NIH Chemical Genomics Center [NCGC]
U.S. Environmental Protection Agency [EPA]
National Institutes of Environmental Health Sciences [NIEHS]
National Toxicology Program [NTP]
U.S. Food and Drug Administration [FDA]
The Retinoid X receptor (RXR), a nuclear hormone receptor expressed in liver, spleen, placenta, epidermis, central nervous system. These receptors are able to form homo and heterodimers with other nuclear receptors and due to this heterodimerizing ability, RXR functions as master regulators producing diverse physiological effects. Three subtypes of RXR exist; alpha, beta and gamma. Retinoid X receptor alpha (RXR-alpha) has potential roles in metabolic signaling pathways, skin alopecia, dermal cysts, cardiac development, insulin sensitization etc. Therefore screening environmental chemicals on RXR-alpha signaling can be used for the studies focused on such therapeutic applications. For quantification of RXR-alpha ligands signaling, GeneBLAzer RXR alpha-UAS-bla HEK 293T (Life Technologies, Carlsbad, CA) cells containing a beta-lactamase reporter-gene under control of Retinoid X receptor-alpha response element were used to screen Tox21 10K library. The cytotoxicity of the Tox21 compound library against the RXR-alpha HEK 293T cell line was tested in parallel by measuring cell viability using CellTiter-Glo assay (Promega Corporation, Madison, WI) in the same wells.
Tox21 Assay Protocol Summary:
RXR-alpha HEK 293T cells were dispensed at 2,000 cells/6 uL of assay medium containing 2% charcoal-stripped FBS using a Multidrop Combi (ThermoFisher Scientific, Waltham, MA) dispenser. The assay was performed in black wall/clear-bottom 1536-well plates (Greiner Bio-One North America Inc. Monroe, NC). Tetraoctyl ammonium bromide was used as a positive control in the cytotoxicity screen. After the assay plates were incubated at 37 C and 5% CO2 for 5 hr, 23 nL of compounds dissolved in DMSO, positive control or DMSO only were transferred to the assay plate by a Pintool station (Kalypsys, San Diego, CA). The assay plates were incubated at 37 C and 5% CO2 for 16 hr. One uL of LiveBLAzer B/G FRET substrate (Life Technologies) was added using a Flying Reagent Dispenser (FRD) (Aurora Discovery, San Diego, CA) and the plates were incubated at room temperature for 2 hr. Fluorescence intensity (405 nm excitation, 460/530 nm emission) was measured using an Envision plate reader (PerkinElmer, Shelton, CT). For cytotoxicity, 4 uL/well of CellTiter-Glo reagent was added into the assay plates using an FRD. After 30 min incubation at room temperature, the luminescence intensity was measured using a ViewLux plate reader (PerkinElmer).
% is scaled to controls: 0 for no effect and ±100 for the full control effect.

Structure (SMILES) | activity change, negative = cytotoxicity
C=C(C)C1CCC(C)(O)CC1 (stereo not given) | 0.681% (inactive)
CCCC(=O)C(C)=O | 2.25% (inactive)
O=C(O)c1cc(Cl)cc([N+](=O)[O-])c1Cl | 9.69% (inactive)
O=S(=O)(O)CCN1CCN(CCO)CC1 | 0.425% (inactive)
CCN(CC)CC(=O)Nc1c(C)cccc1C | 8.66% [at 35.3 µM] (inactive)
C=C(C)C(=O)OCCNC(C)(C)C | 5.83% (inactive)
O=C1O[C@@H]2[C@@H](O)[C@H](O)O[C@@H]2[C@H]1O | 1.07% (inactive)
CC(CN)CC(C)(C)CCN (stereo not given) | 0.789% [at 200 µM] (inactive)
CCCCNC1CC(C)(C)NC(C)(C)C1 | -1.96% (inactive)
C=CC(OCC)OCC | -1.35% (inactive)
C[Si](C)(C)C | 2.09% (inactive)
O=C1c2cccc3c2[C@H](CCC3)CN1[C@@H]1CN2CCC1CC2 | -14.4% [at 35.3 µM] (inactive)
O=C(NCCc1c[nH]c2ccccc12)c1cccnc1 | -3.31% [at 35.3 µM] (inactive)
O=C(NCC(O)CO)c1c(I)c(C(=O)NCC(O)CO)c(I)c(N(CCO)C(=O)CO)c1I (stereo not given) | 1.82% [at 35.3 µM] (inactive)
CCOc1cc([N+](=O)[O-])c(OCC)cc1N1CCOCC1 | -17.6% (inactive)
NS(=O)(=O)c1ccc(NC(=O)CCC(=O)O)cc1 | 4.72% [at 35.3 µM] (inactive)
C[C@H](N)[C@H](O)c1cccc(O)c1 | 9.22% [at 35.3 µM] (inactive)
CCc1ccc(C=O)cc1 | -0.254% (inactive)
CCn1ccc(NS(=O)(=O)c2ccc(N)cc2)nc1=O | 3.19% [at 35.3 µM] (inactive)
CC(C)CCCC(C)(C)O | 7.69% (inactive)

Structure (SMILES) | activity change, negative = cytotoxicity
CCCOC(OCCC)OCCC | 2.45% (inactive)
CC1=CCC(C(C)C)=CC1 | -1.55% (inactive)
CN1C(C)(C)CCCC1(C)C | 0.448% [at 35.3 µM] (inactive)
Cc1ccc2c(c1)OCC(=O)CO2 | -1.67% (inactive)
C[C@@H](O)[C@H]1C(=O)N2C(C(=O)O)=C(SCCN=CN)C[C@H]12 | 0.485% [at 35.3 µM] (inactive)
CCCCCCCC/C=C\CCCCCCCC(=O)OCCCC | 1.56% [at 15.8 µM] (inactive)
C#CC(C)N(C)C(=O)Nc1ccc(Cl)cc1 (stereo not given) | -10.7% (inactive)
C=COCCOCCOCCOC=C | 12.4% (inactive)
CCCCN | 3.62% [at 35.3 µM] (inactive)
COc1cc2c(cc1OC)C(=O)CC2 | 16.9% [at 35.3 µM] (inactive)
CCCC/C=C/C=C\C=O | -11.1% (inactive)
CCC(C)NC(N)=O (stereo not given) | -1.53% (inactive)
CN1CCN(CC(=O)N2c3ccccc3C(=O)Nc3cccnc32)CC1 | 0.873% [at 6.97 µM] (inactive)
CC1(C)S[C@@H]2[C@H](N=CN3CCCCCC3)C(=O)N2[C@H]1C(=O)O | 2.57% [at 35.3 µM] (inactive)
Cc1cccc(C)c1OCC(C)N (stereo not given) | 4.37% [at 35.3 µM] (inactive)
CN(C)c1ccc(C=O)cc1 | 1.76% (inactive)
CN(C)C(=O)CNC(=O)Cc1ccccc1 | 8.71% [at 35.3 µM] (inactive)
CCOC(=O)[C@H](CCc1ccccc1)N[C@@H](C)C(=O)N1C(=O)N(C)C[C@H]1C(=O)O | -1.72% [at 35.3 µM] (inactive)
CN(C)CCOCCO | 9.1% (inactive)
COc1ccc2c(c1)C(=O)N(CCc1ccc(S(=O)(=O)NC(=O)NC3CCCCC3)cc1)C(=O)C2(C)C | 0.0924% [at 35.3 µM] (inactive)

Reference: PubChem BioAssay (Tox21)
